Assay results: PubChem BioAssay AID623877 (Johns Hopkins Ion Channel Center, 2012)
About 1,000 (0.29%) of roughly 340,000 compounds were called active.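 The calls were made as follows: active = fluorescence-ratio B-score plate-corrected deviation score at least 3 library SD below zero, with starting fluorescence score within 5 deviations; inactive = the rest.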 This excerpt belongs to a sample that is enriched for actives.

The molecules below were run against Anoctamin-1 (Mus musculus) (UniProt Q8BHY3) (assay: mouse ANO1 channel activation – cell-based, HTS, primary screen (AID 623877;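 as to B-score: channel opened by trigger with iodide after compound preincubation; score built on the fluorescence ratio of max minus min over baseline; more negative score means more quench and so TMEM16A activation or potentiation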)). Conditions: HEK293 TMEM16A/YFP-H148Q/I152L, iodide quench fluorescence, at 10 µM; stronger effect = lower value.
Sequence of Anoctamin-1 (Mus musculus) (Q8BHY3 whole entry, looked up): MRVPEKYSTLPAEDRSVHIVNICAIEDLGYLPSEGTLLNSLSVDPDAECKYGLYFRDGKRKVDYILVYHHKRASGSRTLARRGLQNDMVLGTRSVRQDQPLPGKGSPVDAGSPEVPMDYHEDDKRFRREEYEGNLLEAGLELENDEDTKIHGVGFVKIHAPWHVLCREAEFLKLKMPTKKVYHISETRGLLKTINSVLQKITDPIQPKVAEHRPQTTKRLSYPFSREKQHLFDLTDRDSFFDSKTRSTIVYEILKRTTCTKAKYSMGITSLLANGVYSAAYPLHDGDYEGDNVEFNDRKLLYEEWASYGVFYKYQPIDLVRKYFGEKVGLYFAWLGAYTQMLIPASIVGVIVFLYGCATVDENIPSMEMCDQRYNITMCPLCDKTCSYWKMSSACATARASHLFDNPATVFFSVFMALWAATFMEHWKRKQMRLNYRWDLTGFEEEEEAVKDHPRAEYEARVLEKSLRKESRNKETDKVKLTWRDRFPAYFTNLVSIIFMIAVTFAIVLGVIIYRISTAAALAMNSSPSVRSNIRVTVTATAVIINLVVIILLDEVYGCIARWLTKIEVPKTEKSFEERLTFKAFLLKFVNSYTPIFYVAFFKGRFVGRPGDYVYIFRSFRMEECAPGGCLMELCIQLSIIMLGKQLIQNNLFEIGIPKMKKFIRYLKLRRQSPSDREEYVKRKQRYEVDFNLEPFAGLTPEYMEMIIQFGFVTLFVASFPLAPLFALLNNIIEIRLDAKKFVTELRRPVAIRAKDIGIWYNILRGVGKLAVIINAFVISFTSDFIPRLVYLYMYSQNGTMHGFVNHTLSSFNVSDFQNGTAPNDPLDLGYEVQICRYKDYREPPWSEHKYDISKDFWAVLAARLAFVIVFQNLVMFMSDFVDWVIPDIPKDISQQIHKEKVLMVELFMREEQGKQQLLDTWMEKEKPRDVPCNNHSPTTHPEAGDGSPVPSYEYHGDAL

Row | SMILES | B-score
1 | CCCCNCc1ccc(SC)cc1 | inactive
2 | Nc1nnc(SCC(=O)NC2CCCc3ccccc32)s1 (stereo not given) | -16.7 (active)
3 | C=CC(COCc1ccccc1)N(Cc1ccccc1)S(=O)(=O)c1ccccc1Br (stereo not given) | -4.97 (active)
4 | C#CCOCCOCCOCCNc1nc(N2CCN(C(=O)[C@H](C(C)C)n3cc(CCO)nn3)CC2)nc(N2CCN(C(=O)[C@H]([C@@H](C)CC)n3cc(CCCN=C(N)N)nn3)CC2)n1 | inactive
5 | CC(=O)OCC(COC(C)=O)OC(C)=O | inactive
6 | COc1cc(NC(=O)c2ccccc2)c(OC)cc1NC(=O)Cc1ccccc1 | inactive
7 | COc1ccc(CNC(=O)c2nnn(CC(=O)Nc3cc(C)cc(C)c3)c2N)cc1 | inactive
8 | O=C(c1ccc(OC2CCN(C/C=C/c3ccc(F)cc3)CC2)cc1)N1CCCCC1 | inactive
9 | Cc1nc(SCC(=O)NC2CCCC2)[nH]c(=O)c1C | inactive
10 | COC1=NC2=NCCN2C(OC)=N1 | inactive
11 | COc1ccc(OC)c(Nc2nc3ccccc3n3cnnc23)c1 | inactive
12 | CCCOC(=O)CC1C(=O)NCCN1Cc1ccc(F)cc1 (stereo not given) | inactive
13 | Cc1ccc2nc(N3C(=O)C(O)=C(C(=O)c4ccco4)C3c3cccc(O)c3)sc2c1 (stereo not given) | inactive
14 | O=C(Cc1ccc(Br)cc1)NCCN1CCOCC1 | inactive
15 | CCCCN1CCNC1=S | inactive
16 | COCCNC(=O)CSc1nc2c(n1-c1ccccc1)CCCC2 | inactive
17 | COc1ccc(S(=O)(=O)NC(C)C(=O)Nc2cccc([N+](=O)[O-])c2)cc1 (stereo not given) | inactive
18 | FC(F)(F)c1cccc(NC(=S)Nc2cccc(Cl)c2)c1 | -5.69 (active)
19 | CCC(C)NC(=O)CCCc1ccccc1 (stereo not given) | inactive
20 | O=C(Oc1ccccc1)Oc1ccc2c(c1)oc(=O)c1ccccc12 | inactive
21 | S=c1nc2ccccc2c2nc(-c3cccnc3)[nH]n12 | inactive
22 | Cc1ccc(CN2CCN(Cc3ccccc3-c3ccco3)CC2CCO)o1 (stereo not given) | inactive
23 | CCc1ccc(NC(=O)Cn2nnc(C(=O)NCc3ccc(OC)cc3)c2N)cc1 | -25.9 (active)
24 | CCn1c(Cc2ccccc2)nnc1SCc1nc2ccccc2c(=O)[nH]1 | inactive
25 | COc1ccc(OC)c(NC(=O)CSc2nc(N)c(-c3ccccc3)c(=O)[nH]2)c1 | inactive
26 | Cc1cc2c(cc1C)N(C(=O)CN1C(=O)c3ccccc3C1=O)C(C)(C)c1ssc(=S)c1-2 | -9.51 (active)
27 | O=C(CNc1ccccc1N1CCCC1=O)Nc1cc(Cl)ccc1-n1cncn1 | inactive

Row | SMILES | B-score
28 | Cc1cccc(Oc2c([N+](=O)[O-])c(=O)n(C)c3ccccc23)c1 | inactive
29 | CCCCSc1[nH]c(=O)c(C(=O)OCC)cc1C#N | inactive
30 | COc1cccc(N2CCN(CC(=O)Nc3ccnn3C3CCCC3)CC2)c1 | -41.6 (active)
31 | Cc1cc(-c2ccc(C)c(S(=O)(=O)Nc3ccc(S(N)(=O)=O)cc3)c2)on1 | inactive
32 | CCOc1ccccc1-n1c(SCC(=O)NCc2ccco2)nnc1-c1ccncc1 | inactive
33 | Cn1c(=O)n(C)c2cc(S(=O)(=O)N3CCCc4ccccc43)ccc21 | inactive
34 | CC(=O)C[C@@H](O)CC(=O)[C@H]1OC(=O)CCCCCCc2ccccc21 | -17.5 (active)
35 | O=C(O)c1cccc2c1C(=O)N(C1CCCCC1)C2 | inactive
36 | C=CC[C@H](CC(=O)OC(C)(C)C)C(=O)OC[C@H]1CCCN1C(=O)[C@H](CC=C)CC(=O)N(CCO)Cc1ccccc1 | -5.89 (active)
37 | C#CCOCCOCCOCCNc1nc(N2CCN(C(=O)CCCCCCCCCCNC(=O)[C@H](CCCCN)n3cc(C)nn3)CC2)nc(N2CCN(C(=O)CCCCCCCCCCNC(=O)[C@H](CO)n3cc(CCCSC)nn3)CC2)n1 | -13.2 (active)
38 | CCn1c(SCC(=O)Nc2ccccc2F)nc2c(c1=O)SC(C)C2 (stereo not given) | inactive
39 | O=C(CCNC(=O)c1ccc([N+](=O)[O-])cc1)NC1CCCCC1 | inactive
40 | CCCC(C(=O)n1nc(C)cc1C)C(NS(=O)(=O)c1ccc(C)cc1)c1ccccc1 (stereo not given) | -8.83 (active)
41 | CC1=CC(=NNS(=O)(=O)c2ccc([N+](=O)[O-])cc2)CC(C)(C)C1 | inactive
42 | Cn1nccc1NS(=O)(=O)c1ccc(F)cc1 | inactive
43 | CC(=O)C[C@H](O)CC(=O)[C@@H]1OC(=O)[C@@H](C)C/C=C\Cc2ccccc21 | inactive
44 | COc1ccc(C(CCN(Cc2ccc(OC)c(OC)c2)C(=O)CCl)c2ccccc2)cc1 (stereo not given) | inactive
45 | C=CCSc1nnc(N2C(=O)C(O)=C(C(=O)c3ccco3)C2c2ccc(F)cc2)s1 (stereo not given) | -5.81 (active)
46 | O=C(NCc1ccco1)C1CCCN(S(=O)(=O)c2ccccc2)C1 (stereo not given) | inactive
47 | CCc1cccc(NC(=O)COC(=O)C2CCN(c3ccc(C(F)(F)F)cn3)CC2)c1 | inactive
48 | CCC(NC(=O)C1CCCC1)c1ccc(C)cc1 (stereo not given) | inactive
49 | CN(C)S(=O)(=O)c1ccc(C(=O)NCCN=C2NS(=O)(=O)c3ccccc32)cc1 | inactive
50 | CN(c1ccc(OCC(=O)OCC(=O)Nc2cccc([N+](=O)[O-])c2)cc1)S(=O)(=O)c1ccc(F)cc1 | inactive
51 | CCN1CCN(C(=O)C2CCCN(S(=O)(=O)c3ccc(OC)c(OC)c3)C2)CC1 (stereo not given) | inactive
52 | CC(Sc1nnnn1C1CCCCC1)C(=O)O (stereo not given) | inactive
53 | Nn1c(SCC(=O)NC2CCCC2)nnc1-c1ccccc1F | -15.8 (active)
54 | COc1cc(C(=O)Nc2oc(-c3ccccc3)c(-c3ccccc3)c2C#N)cc(OC)c1OC | inactive

Row | SMILES | B-score
55 | Cc1cc(=O)n2nc(N3CCCC(C(=O)NCc4ccc(Cl)cc4)C3)sc2n1 (stereo not given) | inactive
56 | Cc1cc(C)c(-c2c(O)c3ccccc3n(C)c2=O)c(C)c1 | inactive
57 | COc1ccc(CNC(=O)CN(Cc2ccc(Cl)cc2)S(C)(=O)=O)cc1 | inactive
58 | CC(C)(C)Nc1nc(-c2ccccn2)nc2ccccc12 | inactive
59 | O=C(COc1ccc(NC(=O)c2ccccc2[N+](=O)[O-])cc1)c1ccc(F)cc1 | inactive
60 | COc1ccc(Cl)cc1C(=O)NNC(=O)c1nc2nc(C)cc(C)n2n1 | inactive
61 | NS(=O)(=O)c1ccc(NC(=O)COC(=O)c2c3c(nc4ccccc24)/C(=C\c2ccc4c(c2)OCO4)CCC3)cc1 | inactive
62 | O=C1c2ccccc2S(=O)(=O)c2cc(N3CCN(c4ccccn4)CC3)ccc21 | -5.73 (active)
63 | CCC(C)n1[nH]c(=O)c2c(C)cc(C)nc21 (stereo not given) | -6.98 (active)
64 | CCC(C)n1[nH]c(=O)cc1N (stereo not given) | inactive
65 | C=C(Cl)COC(=O)C1C2C=CC(C2)C1C(=O)O (stereo not given) | inactive
66 | CC(C)N(Cc1ccccc1)C(=S)Nc1ccc(OC(F)F)cc1 | inactive
67 | COCC1CCCN(Cc2nc(-c3ccc4c(c3)OCO4)no2)C1 (stereo not given) | inactive
68 | CC(=O)c1cc(NC(=O)c2ccccc2)c(=O)oc1/C=C/N(C)C | -6.65 (active)
69 | OCC(O)C1OCOC(C(O)CO)C1O (stereo not given) | inactive
70 | COc1ccc(N(CCC(=O)NCCc2ccccc2)S(=O)(=O)c2ccc(C)cc2C)cc1 | inactive
71 | CC(C)[C@H](NC(=O)OCc1ccccc1)C(=O)OCc1ccccc1 | inactive
72 | Cc1cnc(CN(C)C(=O)CC2C(=O)NCCN2Cc2cccc(F)c2F)[nH]1 (stereo not given) | inactive
73 | COc1ccc(COC(=O)NC(C(=O)O)c2ccccc2)cc1 (stereo not given) | -15.7 (active)
74 | Cc1ccc2c(c1)C(c1ccccc1)N(C(=O)c1ccc(S(=O)(=O)N3CCOCC3)cc1)CC(=O)N2 (stereo not given) | inactive
75 | COc1ccccc1N1CCN(CC(=O)Nc2ccnn2C2CCCC2)CC1 | inactive
76 | CCNC(=O)NC(=O)C(C)OC(=O)c1cc(S(=O)(=O)N2CCCCCC2)ccc1OC (stereo not given) | inactive
77 | O=c1[nH]c(=S)[nH]c(O)c1/C=C1\C=Nc2ccccc21 | inactive
78 | CCNC(=O)N1CCCC(C(=O)c2ccc(-c3ccccc3)cc2)C1 (stereo not given) | inactive
79 | O=C(C[n+]1cc(Br)cc2ccccc21)c1ccc(F)cc1 | inactive
80 | CCn1c(COc2c(C)cccc2C)nnc1SCc1nc2ccccc2c(=O)[nH]1 | -4.66 (active)
81 | NS(=O)(=O)c1ccc(N=Cc2ccc(Br)s2)cc1 | inactive

Row | SMILES | B-score
82 | Cc1cc(=O)n2nc(N3CCCC(C(=O)NCCC4=CCCCC4)C3)sc2n1 (stereo not given) | inactive
83 | C[C@H](NC(=O)c1nc[nH]c1C(=O)N[C@@H](C)C(=O)OC(C)(C)C)C(=O)OC(C)(C)C | inactive
84 | Cc1noc(C)c1S(=O)(=O)NCCc1ccc(S(N)(=O)=O)cc1 | inactive
85 | Nc1ncnc2c1cnn2C1CC(O)C(CO)O1 (stereo not given) | inactive
86 | CCOC(=O)c1ccccc1NC(=O)COC(=O)CCC(=O)N1CCOCC1 | inactive
87 | C/C(=N\NC(=O)c1cccnc1)c1ccc(-n2ccnc2)cc1 | inactive
88 | COc1ccc(C(=O)OCC(=O)NCCCc2ccccc2)cc1OC | inactive
89 | COc1ccc(NC(C(=O)Nc2cccc(C(C)=O)c2)c2ccccc2)cc1 (stereo not given) | inactive
90 | CCOC(=O)C1(Cc2ccc(O)cc2)NC(c2ccccc2F)C2C(=O)N(C)C(=O)C21 (stereo not given) | inactive
91 | O=C(O)C1CCN1C1CCCCC1 (stereo not given) | -6.61 (active)
92 | C=CC(COCc1ccccc1)N(CC(=O)OC)S(=O)(=O)c1cc(Br)ccc1OC (stereo not given) | inactive
93 | O=C(CN1CCN(Cc2ccc(F)cc2Cl)C1=O)NCc1cccs1 | inactive
94 | CC(C)c1nc2oc3c(N4CCN(C)CC4)ncnc3c2c2c1CCC2 | inactive
95 | O=C(COC(=O)c1ccncc1)Nc1ccc2c(c1)OCO2 | inactive
96 | O=C(O)C1CCN(C(=O)c2cc(F)cc3c2OCOC3)CC1 | inactive
97 | COC(=O)c1ccc(C(NC(=O)OCc2ccccc2)/C(F)=C/[C@@H](C)C(=O)O)cc1 (stereo not given in full) | inactive
98 | Cc1c(C(=O)NC(=S)NCc2cccnc2)oc2ccccc12 | -24.9 (active)
99 | NC(=O)N1CCCC1C(=O)Nc1ccc(Cl)c(Cl)c1 (stereo not given) | inactive
100 | COc1ccc(-c2ccnc(SCC(=O)N3CCOCC3)n2)cc1 | inactive
101 | O=C1C(=O)N(c2ccccc2)c2ccccc21 | inactive
102 | Nc1nc(NC(=O)/C=C/c2ccccc2)nn1-c1ccccc1 | inactive
103 | Cc1cccc(CC(=O)Nc2c3c(nn2-c2cccc(Cl)c2)CS(=O)C3)c1 (stereo not given) | inactive
104 | COC(=O)C[n+]1cccc2ccccc21 | -8.8 (active)
105 | COc1ccc(S(=O)(=O)N2CCCC2)c(C)c1C | inactive
